Assay results reported in the supplement of paper PMC11732987, “Enantioselective OTUD7B fragment discovery through chemoproteomics screening and high-throughput optimisation” (Communications Chemistry, 2025).
A number with no mark means an inactive call.

Key:
Assay in all cases: log2 ratio of Biotin-Ahx-Ub-VS probe labelling (fragment/DMSO); higher = less target engagement (more negative = stronger competition), active = hit call of the paper (q ≤ 0.05, log2 ratio ≤ -1)
Conditions in all cases: compound concentration: 200 uM; treatment time: 3 h
USP42 = biological target: T1, USP42 (UniProt Q9H9J4)
T1 sequence (whole entry): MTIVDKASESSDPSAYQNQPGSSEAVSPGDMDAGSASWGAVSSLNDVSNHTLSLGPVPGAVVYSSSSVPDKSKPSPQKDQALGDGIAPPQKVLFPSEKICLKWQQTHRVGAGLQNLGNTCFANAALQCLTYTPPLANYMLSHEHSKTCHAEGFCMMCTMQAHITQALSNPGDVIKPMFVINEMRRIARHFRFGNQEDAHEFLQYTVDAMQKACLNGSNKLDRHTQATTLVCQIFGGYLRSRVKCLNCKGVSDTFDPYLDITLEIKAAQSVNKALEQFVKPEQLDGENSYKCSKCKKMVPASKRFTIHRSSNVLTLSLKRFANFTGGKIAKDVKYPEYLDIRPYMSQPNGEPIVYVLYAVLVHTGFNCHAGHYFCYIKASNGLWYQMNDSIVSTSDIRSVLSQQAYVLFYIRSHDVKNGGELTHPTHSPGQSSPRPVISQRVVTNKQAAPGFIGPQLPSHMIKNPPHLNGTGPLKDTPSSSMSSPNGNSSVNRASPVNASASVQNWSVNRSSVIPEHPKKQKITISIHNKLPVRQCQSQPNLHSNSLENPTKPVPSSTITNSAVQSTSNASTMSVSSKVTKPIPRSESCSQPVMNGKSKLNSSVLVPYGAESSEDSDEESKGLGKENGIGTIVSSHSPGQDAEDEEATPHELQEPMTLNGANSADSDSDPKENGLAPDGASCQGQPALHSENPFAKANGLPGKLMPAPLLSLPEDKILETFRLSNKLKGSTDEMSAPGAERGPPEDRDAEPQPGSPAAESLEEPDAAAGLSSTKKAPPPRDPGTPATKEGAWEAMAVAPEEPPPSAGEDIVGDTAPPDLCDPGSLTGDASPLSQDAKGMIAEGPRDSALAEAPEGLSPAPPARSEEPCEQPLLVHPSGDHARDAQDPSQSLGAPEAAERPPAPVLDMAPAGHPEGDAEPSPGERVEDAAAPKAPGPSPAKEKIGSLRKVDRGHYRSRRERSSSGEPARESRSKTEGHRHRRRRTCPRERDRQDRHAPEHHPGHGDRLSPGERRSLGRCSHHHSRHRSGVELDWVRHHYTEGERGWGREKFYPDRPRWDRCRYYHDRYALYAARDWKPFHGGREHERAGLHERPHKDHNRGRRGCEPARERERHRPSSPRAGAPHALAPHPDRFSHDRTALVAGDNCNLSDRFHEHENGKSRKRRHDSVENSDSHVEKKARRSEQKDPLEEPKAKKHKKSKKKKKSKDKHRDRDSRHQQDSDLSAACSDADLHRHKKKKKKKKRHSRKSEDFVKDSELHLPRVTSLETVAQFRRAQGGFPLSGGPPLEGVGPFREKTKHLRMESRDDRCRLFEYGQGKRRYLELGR
Summary of the method: (§1)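 Labelled DUBs from HEK293T lysate were NeutrAvidin-enriched, digested with LysC and trypsin, and run by diaPASEF LC-MS/MS. Before that, each 495 µg sample in Tris/CHAPS/IGEPAL buffer with protease inhibitors was treated in triplicate with fragment at 200 µM or vehicle for 3 h, then with Biotin-Ahx-Ub-VS at 0.5 µM final for 1 h. Values are average log2 ratios of fragment over vehicle by unpaired t-test, based on global-median-normalised Spectronaut label-free quantities from proteins with ≥2 unique peptides.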

USP46 = USP46 (UniProt P62068)
Summary of the method: as §1

USP47 = biological target: T2, USP47 (UniProt Q96K76)
T2 sequence (whole entry): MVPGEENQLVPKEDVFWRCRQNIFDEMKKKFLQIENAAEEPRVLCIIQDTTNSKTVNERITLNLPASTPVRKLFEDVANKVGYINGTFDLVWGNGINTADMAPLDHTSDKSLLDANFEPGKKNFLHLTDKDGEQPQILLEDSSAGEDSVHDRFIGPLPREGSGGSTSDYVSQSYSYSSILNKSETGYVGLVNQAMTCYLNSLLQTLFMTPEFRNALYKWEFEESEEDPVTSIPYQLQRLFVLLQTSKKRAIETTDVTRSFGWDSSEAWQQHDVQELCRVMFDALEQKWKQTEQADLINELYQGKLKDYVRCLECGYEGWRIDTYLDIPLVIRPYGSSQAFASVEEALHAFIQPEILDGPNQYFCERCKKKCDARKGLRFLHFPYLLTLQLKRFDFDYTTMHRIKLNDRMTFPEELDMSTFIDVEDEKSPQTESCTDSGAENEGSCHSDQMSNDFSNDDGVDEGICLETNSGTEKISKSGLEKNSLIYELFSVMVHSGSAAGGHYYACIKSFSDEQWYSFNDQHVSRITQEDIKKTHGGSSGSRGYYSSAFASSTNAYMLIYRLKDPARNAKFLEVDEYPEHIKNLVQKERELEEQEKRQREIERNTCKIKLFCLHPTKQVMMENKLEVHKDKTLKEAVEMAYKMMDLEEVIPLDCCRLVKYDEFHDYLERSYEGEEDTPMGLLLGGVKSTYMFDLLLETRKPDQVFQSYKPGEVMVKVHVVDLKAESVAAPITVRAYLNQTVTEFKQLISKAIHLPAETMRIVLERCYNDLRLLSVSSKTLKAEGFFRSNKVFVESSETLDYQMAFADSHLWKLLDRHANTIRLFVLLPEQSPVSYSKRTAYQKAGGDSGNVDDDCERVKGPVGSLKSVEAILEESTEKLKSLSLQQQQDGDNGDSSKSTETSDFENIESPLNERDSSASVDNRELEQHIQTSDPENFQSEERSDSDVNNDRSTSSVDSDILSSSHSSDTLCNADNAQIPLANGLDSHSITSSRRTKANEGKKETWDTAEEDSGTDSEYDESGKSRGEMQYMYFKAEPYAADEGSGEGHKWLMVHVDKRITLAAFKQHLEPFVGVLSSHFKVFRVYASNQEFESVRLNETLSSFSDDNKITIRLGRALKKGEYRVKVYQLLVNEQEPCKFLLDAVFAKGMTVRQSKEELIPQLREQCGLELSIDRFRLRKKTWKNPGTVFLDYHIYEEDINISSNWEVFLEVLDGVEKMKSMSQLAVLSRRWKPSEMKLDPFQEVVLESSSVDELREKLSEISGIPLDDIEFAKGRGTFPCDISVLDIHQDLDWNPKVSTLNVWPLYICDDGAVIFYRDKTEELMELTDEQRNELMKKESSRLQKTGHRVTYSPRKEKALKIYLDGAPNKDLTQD
Summary of the method: as §1

USP48 = biological target: T3, USP48 (UniProt Q86UV5)
T3 sequence (whole entry): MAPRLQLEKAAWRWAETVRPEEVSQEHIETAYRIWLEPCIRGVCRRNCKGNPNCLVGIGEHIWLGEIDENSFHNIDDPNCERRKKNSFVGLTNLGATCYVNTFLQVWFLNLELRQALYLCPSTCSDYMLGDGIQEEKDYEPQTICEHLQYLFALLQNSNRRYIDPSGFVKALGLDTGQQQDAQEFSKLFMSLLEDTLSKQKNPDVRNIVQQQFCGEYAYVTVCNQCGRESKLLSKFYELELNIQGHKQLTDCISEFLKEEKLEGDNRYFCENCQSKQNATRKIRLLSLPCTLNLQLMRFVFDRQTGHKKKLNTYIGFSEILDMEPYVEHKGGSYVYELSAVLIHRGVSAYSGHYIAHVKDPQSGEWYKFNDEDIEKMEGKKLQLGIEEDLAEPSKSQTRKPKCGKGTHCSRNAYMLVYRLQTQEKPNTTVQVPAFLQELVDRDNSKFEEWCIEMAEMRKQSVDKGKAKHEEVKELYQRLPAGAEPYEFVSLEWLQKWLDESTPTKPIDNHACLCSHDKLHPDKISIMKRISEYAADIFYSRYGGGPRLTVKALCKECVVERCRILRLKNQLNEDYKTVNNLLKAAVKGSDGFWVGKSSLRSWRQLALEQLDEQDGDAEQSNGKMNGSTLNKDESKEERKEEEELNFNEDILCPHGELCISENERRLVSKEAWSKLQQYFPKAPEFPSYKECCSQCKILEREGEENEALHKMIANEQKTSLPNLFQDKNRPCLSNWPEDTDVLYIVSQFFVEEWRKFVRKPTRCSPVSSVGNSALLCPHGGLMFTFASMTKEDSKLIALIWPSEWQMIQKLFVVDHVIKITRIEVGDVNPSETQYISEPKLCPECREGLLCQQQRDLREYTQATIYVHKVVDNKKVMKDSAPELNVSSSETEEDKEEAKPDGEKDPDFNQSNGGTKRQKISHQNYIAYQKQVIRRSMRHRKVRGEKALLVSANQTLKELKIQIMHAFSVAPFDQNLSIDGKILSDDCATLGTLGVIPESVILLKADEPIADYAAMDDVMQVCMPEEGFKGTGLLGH
Summary of the method: as §1

USP5 = biological target: T4, USP5 (UniProt P45974)
T4 sequence (whole entry): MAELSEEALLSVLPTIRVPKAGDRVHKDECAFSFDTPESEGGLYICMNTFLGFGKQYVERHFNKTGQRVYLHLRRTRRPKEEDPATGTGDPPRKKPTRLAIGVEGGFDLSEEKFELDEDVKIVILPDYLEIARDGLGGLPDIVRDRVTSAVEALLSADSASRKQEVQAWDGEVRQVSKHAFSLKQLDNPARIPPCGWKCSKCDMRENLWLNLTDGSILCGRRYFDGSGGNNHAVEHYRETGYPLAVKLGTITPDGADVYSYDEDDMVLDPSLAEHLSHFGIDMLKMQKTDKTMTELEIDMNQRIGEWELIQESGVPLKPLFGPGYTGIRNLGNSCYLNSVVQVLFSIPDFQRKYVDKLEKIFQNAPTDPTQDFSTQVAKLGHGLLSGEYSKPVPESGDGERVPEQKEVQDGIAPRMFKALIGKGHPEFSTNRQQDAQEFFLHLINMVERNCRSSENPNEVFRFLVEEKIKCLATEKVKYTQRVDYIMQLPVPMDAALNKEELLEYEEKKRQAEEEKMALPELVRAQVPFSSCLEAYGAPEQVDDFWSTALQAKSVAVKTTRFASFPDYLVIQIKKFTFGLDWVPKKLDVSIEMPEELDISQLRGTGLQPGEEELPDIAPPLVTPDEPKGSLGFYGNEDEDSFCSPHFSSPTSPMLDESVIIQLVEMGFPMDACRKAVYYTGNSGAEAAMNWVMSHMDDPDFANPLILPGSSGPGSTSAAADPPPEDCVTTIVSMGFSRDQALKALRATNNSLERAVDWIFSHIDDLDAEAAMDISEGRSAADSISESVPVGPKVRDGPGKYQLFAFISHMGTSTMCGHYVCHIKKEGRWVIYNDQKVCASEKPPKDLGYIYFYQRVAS
Summary of the method: as §1

USP54 = USP54 (UniProt Q70EL1)
Summary of the method: as §1

USP7 = USP7 (UniProt Q93009)
Summary of the method: as §1

USP8 = biological target: T5, USP8 (UniProt P40818)
T5 sequence (whole entry): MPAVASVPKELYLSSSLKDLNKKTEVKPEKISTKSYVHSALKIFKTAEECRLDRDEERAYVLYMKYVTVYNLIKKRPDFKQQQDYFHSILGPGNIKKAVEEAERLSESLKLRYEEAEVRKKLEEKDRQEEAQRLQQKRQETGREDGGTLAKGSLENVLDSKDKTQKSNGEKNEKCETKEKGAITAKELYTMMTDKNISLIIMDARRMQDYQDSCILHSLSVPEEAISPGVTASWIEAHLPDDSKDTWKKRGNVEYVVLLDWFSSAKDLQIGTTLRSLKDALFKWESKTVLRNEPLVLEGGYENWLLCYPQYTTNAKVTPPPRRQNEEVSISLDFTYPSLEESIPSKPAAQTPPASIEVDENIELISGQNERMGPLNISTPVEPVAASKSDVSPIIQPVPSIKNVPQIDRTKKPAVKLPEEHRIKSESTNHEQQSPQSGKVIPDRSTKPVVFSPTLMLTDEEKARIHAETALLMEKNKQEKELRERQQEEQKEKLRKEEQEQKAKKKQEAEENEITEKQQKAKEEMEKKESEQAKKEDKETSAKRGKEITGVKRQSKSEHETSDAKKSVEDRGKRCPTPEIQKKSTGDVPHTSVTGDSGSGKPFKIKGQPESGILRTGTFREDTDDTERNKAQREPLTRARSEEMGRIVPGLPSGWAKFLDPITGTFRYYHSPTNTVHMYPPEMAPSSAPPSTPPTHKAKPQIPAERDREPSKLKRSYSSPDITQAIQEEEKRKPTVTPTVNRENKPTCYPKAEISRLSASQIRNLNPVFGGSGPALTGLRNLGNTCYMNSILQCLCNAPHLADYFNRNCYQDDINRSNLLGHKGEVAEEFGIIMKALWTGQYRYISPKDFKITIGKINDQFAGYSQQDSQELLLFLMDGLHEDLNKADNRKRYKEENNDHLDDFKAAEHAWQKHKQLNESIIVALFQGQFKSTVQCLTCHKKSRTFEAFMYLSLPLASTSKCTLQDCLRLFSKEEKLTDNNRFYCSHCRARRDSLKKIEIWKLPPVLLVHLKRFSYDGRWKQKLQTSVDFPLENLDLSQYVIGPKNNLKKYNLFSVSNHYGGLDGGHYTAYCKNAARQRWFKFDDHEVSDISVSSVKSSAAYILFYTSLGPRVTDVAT
Summary of the method: as §1

USP9X = USP9X (UniProt Q93008)
Summary of the method: as §1

UniProt O00487 = biological target: UniProt O00487
Summary of the method: as §1

Chain of USP9X (Q93008 whole entry): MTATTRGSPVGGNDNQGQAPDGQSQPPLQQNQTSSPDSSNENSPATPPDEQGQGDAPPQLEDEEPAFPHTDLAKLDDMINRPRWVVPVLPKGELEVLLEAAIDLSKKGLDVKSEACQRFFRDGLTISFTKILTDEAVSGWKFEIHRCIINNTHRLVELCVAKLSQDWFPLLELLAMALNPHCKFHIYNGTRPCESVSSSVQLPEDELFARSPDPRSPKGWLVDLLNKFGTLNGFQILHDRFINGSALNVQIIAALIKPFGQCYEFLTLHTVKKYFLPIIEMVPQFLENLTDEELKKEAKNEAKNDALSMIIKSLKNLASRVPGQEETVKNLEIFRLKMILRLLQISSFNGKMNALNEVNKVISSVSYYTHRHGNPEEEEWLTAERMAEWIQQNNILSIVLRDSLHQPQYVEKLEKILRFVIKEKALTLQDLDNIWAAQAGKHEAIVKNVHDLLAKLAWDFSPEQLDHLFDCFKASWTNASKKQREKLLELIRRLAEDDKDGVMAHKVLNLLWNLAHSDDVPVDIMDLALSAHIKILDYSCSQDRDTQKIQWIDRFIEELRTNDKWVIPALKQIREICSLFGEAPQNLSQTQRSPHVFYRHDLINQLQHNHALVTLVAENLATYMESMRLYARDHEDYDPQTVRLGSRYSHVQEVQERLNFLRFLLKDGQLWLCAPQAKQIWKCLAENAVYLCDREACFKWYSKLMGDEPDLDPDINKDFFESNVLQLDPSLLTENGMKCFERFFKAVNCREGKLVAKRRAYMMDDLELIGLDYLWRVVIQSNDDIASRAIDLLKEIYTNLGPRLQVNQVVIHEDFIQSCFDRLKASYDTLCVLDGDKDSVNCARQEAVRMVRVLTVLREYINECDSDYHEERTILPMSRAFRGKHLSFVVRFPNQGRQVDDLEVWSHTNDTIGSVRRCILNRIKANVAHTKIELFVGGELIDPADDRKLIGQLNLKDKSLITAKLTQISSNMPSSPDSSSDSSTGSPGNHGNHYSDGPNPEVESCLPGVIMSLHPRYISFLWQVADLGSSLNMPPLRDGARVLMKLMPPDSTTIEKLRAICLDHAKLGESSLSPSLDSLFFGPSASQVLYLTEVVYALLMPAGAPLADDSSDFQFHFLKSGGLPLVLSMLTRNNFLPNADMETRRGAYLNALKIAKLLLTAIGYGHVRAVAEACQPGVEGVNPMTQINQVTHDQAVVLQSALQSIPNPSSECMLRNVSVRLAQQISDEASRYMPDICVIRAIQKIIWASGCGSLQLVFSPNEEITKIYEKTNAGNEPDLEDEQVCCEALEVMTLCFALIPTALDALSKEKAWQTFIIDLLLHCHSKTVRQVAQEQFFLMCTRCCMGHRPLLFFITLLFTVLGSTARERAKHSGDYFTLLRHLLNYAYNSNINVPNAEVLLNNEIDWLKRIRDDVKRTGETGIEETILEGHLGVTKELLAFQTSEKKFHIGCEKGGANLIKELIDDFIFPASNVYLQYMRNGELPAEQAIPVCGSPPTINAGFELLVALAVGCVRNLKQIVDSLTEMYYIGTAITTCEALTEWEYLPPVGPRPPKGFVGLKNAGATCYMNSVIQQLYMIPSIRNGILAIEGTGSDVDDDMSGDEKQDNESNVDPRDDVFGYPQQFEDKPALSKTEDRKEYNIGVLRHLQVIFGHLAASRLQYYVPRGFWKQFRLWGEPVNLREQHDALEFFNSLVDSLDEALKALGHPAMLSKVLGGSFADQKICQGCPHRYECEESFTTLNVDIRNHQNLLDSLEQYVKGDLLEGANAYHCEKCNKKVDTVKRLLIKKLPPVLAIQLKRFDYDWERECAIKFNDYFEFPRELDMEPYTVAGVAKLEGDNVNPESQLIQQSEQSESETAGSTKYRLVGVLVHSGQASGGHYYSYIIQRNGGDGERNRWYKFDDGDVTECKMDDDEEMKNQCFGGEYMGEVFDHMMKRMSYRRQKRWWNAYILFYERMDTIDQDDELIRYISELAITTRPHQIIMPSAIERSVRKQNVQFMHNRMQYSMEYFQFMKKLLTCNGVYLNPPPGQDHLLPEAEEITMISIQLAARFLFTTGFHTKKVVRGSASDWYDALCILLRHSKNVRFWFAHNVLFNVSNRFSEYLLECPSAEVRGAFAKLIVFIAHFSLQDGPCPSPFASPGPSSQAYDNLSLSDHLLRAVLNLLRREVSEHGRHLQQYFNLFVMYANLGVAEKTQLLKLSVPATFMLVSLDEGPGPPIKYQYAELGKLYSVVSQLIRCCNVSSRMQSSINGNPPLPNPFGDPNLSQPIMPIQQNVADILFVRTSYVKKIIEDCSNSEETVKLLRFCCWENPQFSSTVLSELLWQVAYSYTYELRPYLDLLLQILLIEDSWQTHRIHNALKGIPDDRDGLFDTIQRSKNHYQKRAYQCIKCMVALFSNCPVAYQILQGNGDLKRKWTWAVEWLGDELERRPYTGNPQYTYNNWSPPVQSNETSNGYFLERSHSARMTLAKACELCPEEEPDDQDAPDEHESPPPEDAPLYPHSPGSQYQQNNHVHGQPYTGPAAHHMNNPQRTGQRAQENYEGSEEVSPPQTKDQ
Chain of USP7 (Q93009 whole entry, looked up): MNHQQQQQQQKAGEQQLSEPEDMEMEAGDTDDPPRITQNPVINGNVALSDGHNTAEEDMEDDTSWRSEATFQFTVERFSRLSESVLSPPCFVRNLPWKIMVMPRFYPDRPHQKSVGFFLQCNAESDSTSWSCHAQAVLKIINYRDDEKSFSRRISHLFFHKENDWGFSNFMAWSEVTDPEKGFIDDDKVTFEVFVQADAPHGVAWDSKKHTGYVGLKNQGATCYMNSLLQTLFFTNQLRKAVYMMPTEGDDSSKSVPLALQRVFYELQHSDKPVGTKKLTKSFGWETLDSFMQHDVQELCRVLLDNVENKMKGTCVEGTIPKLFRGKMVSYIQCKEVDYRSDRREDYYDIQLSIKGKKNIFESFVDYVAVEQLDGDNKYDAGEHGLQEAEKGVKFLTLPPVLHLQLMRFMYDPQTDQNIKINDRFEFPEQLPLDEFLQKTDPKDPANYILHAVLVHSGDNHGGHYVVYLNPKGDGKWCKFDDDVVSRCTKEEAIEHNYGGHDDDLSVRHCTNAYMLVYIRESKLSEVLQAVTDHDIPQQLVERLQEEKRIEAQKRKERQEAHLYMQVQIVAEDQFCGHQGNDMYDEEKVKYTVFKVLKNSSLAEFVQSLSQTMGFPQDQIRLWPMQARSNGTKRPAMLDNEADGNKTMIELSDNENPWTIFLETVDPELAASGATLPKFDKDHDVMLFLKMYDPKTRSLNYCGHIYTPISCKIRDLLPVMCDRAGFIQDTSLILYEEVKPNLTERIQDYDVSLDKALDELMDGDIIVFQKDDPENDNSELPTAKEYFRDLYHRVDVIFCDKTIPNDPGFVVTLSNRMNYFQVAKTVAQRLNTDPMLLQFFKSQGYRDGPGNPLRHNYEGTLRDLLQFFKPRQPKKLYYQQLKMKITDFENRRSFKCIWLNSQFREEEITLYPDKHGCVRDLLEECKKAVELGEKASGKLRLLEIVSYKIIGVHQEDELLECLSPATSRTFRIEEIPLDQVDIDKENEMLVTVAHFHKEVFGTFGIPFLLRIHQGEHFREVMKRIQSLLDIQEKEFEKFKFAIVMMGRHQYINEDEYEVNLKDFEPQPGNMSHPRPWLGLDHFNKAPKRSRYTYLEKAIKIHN
Chain of USP46 (P62068 whole entry): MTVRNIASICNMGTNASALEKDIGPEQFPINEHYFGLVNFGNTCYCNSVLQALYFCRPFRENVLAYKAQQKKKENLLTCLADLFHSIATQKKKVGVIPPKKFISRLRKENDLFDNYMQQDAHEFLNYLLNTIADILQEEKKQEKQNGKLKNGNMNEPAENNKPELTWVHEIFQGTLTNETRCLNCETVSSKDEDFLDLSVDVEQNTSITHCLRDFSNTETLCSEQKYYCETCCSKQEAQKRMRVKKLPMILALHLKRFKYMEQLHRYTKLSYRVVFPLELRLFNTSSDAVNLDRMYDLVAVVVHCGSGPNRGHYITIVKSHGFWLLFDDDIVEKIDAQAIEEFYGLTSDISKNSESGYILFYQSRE
Chain of UniProt O00487 (O00487 whole entry): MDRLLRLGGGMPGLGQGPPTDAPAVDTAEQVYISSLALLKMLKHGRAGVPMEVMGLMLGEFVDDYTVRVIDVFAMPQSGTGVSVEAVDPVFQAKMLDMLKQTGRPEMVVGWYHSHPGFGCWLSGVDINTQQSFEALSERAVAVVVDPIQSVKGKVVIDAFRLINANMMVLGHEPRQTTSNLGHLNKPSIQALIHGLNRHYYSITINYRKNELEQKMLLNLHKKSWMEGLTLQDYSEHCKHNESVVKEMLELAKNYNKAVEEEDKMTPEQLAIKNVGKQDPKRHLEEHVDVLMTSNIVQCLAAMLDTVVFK

Structure (SMILES): N#Cc1ccccc1N1CCN(C(=O)CCl)CC1
- log2 ratio of Biotin-Ahx-Ub-VS probe labelling (USP42): 0.456
- log2 ratio of Biotin-Ahx-Ub-VS probe labelling (USP46): -0.871
- log2 ratio of Biotin-Ahx-Ub-VS probe labelling (USP47): -0.514
- log2 ratio of Biotin-Ahx-Ub-VS probe labelling (USP48): -1.04
- log2 ratio of Biotin-Ahx-Ub-VS probe labelling (USP5): -0.123
- log2 ratio of Biotin-Ahx-Ub-VS probe labelling (USP54): 1.03
- log2 ratio of Biotin-Ahx-Ub-VS probe labelling (USP7): -1.73 (active)
- log2 ratio of Biotin-Ahx-Ub-VS probe labelling (USP8): -0.729
- log2 ratio of Biotin-Ahx-Ub-VS probe labelling (USP9X): -0.651
- log2 ratio of Biotin-Ahx-Ub-VS probe labelling (UniProt O00487): 0.0611
